# From PubChem
# Sampled rows, rich in hits. Any-hit rate of the full collection: about 19%.
# AMA1 RON2 block: inhibitors of Plasmodium falciparum AMA1-RON2 interaction; AID 720542; Potency, µM (titrated, usually from 58.2 µM), for inactives: at the top dose activity change, negative = inhibition, actives largely listed as inhibitors; hit rate 0.2% among 360,000; AlphaScreen AMA1-biotinylated RON2 peptide binding;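 note: potency is the fitted concentration of half-maximal effect; 0% = vehicle wells and -100% = peptide control; nearly all actives have a fitted effect of over 45% in size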
#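 AMA1 (3D7) with his tag at 25 nM final met compounds first, then biotinylated RON2 peptide at 25 nM; detection used donor plus acceptor beads, 10 µg/mL apiece, read by AlphaScreen after 30 min at room temperature.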
# Cycloheximide cs: affects cycloheximide protein synthesis inhibition readout, counter-screen | max response, % | cell reporter, cycloheximide protein synthesis inhibition counterscreen | AID 2314 | hit rate 12% among 300,000; in the data active = max response mostly above about 13%, no sharp cut-off; inactive = mostly below about 14%; note: read at 38.3 µM for the half of the compounds with a filed dose; 0% is about no effect
# Shiga toxin inh: blocks Shiga toxin action in Vero cells. inhibition, % at 38.7 µM. hit rate 9.2% among 290,000. Vero cells, Shiga toxin protein synthesis inhibition reporter; in the data active = inhibition mostly above about 28%, no sharp cut-off; inactive = mostly below about 43%; note: 0% is about no effect
# SARS PLP yeast: blocks SARS-CoV papain-like protease in a yeast assay; S. cerevisiae expressing SARS-CoV PLpro, growth rescue; Potency, µM (top dose mostly 32.9 µM), inactives show at the highest dose activity, positive = growth rescue, actives largely listed as activators; hit rate 0.19% among 330,000; AID 485353; calls by dose curve; note: potency is the fitted concentration of half-maximal effect; 0% is about no effect; nearly all actives have a fitted effect of over 55% in size
# Pf growth 96h: P. falciparum growth inhibition at 96 hours. P. falciparum luciferase reporter growth, 96 h. Potency, µM (doses to about 28.7 µM), without a hit: top-dose activity change, negative = inhibition, most hits filed as inhibitors. hit rate 6.9% among 320,000; note: potency is the fitted concentration of half-maximal effect; % is set by controls: 0 for no effect and ±100 for the full control effect
#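 Parasite growth measured via integrated firefly luciferase reporter in P. falciparum. Infected erythrocytes at 2% hematocrit, 0.05% parasitemia final were treated 96 hours at 37 C under 5% CO2, and luminescence was read.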
# Pf growth 48h: inhibits P. falciparum growth in the first generation, 48 h; P. falciparum luciferase growth in erythrocytes, 48 h; Potency, µM (series often up to 28.7 µM), without a hit: at the top dose activity change, negative = inhibition, hits mostly inhibitors; hit rate 5.9% among 310,000; note: potency is the fitted concentration of half-maximal effect; % is set by controls: 0 for no effect and ±100 for the full control effect
#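 Luminescence readout; reporter = integrated firefly luciferase in P. falciparum. RBC culture at 2% hematocrit, 0.1% parasitemia final, 37 C/5% CO2; decreased signal taken as growth inhibition.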
# Active calls of the source: *; u = inconclusive; x = no result shown; [ ] = dose if it differs, or a comment. Unless noted, calls come from the whole dose curve; as a rule, active = well fitted curve in the direction sought with a large enough effect; inconclusive = small, poorly fitted or top-dose-only effect, or another doubt; inactive = no such curve, though single readings can be large; an effect the other way counts as inactive or inconclusive.
SMILES,AMA1 RON2 block,Cycloheximide cs,Shiga toxin inh,SARS PLP yeast,Pf growth 96h,Pf growth 48h
Cc1ccc(C(=O)Nc2ccc(S(=O)(=O)NC3=NCCCCC3)cc2)cc1S(=O)(=O)N1CCOCC1,7.8%,x,x,5.9%,13.1µM*,2.33µM*
CC1CCN(C(=O)COC(=O)c2ccccc2NC(=O)c2ccco2)CC1,38.7%,44.0*,100.8*,0.3%,-11.1%,43.6%[5.75 µM]
O=C(Cn1cc([N+](=O)[O-])cn1)NCc1cc2ccccc2[nH]1,-0.9%,-3.8,0.5,1.9%,18.4%,16.7%
COC(=O)C1=C(C)NC(=S)NC1c1ccc(-c2cc(Cl)ccc2Cl)o1 (stereo not given),21.5%,1.4,12.5,-2.3%,u,11.7µM*
COc1cc(C(=O)NNC(=S)NCc2ccco2)cc(OC)c1OC,78.7%,-1.1,-1.8,-0.2%,92.3%[5.75 µM],-14.4%[5.75 µM]
O=C(Nc1ccccc1F)c1ccc(C(=O)c2ccccc2)cc1,10.0%,28.9*,75.0*,1.3%,116.9%,84.7%
COC(=O)C1=C(C)NC(C)=C(C(=O)OC)C1c1ccc(C)o1,-2.4%,-3.0,-0.8,1.2%,10.0%,-8.2%
O=C(/C=C/c1ccccc1Cl)NCCc1ccc(F)cc1,-7.6%,23.7*,93.0*,-11.7%,u,4.65µM*
CCOC(=O)c1c(CSCc2ccccc2)oc2ccc(O)c(CN(C)C)c12,-12.4%,-4.3,-13.7,0.5%,5.86µM*,5.86µM*
O=[N+]([O-])c1ccc2oc(C3CCCCC3)nc2c1,-10.2%,28.7*,76.2*,-0.5%,36.0%,107.2%
Cc1c(C(=O)NCc2ccccc2CN2CCCC2)oc2c(F)cccc12,-11.0%,x,x,-37.8%,u,13.1µM*
Cc1oc(-c2ccccc2F)nc1CSCC(=O)NC1CCCC1,1.8%,-4.8,-7.5,0.1%,1.47µM*,4.2%
Cc1c(Cl)c([N+](=O)[O-])nn1CC(=O)N1CCN(Cc2ccccc2)CC1,-6.3%,-1.8,-13.1,-0.1%,-0.1%,8.0%
CCOc1cc(/C=N/NC(=O)COc2ccc(C)cc2)ccc1OC(=O)c1cccs1,-1.0%,-2.9,0.6,-6.5%,15.1%,7.9%
Cc1ccc(C)c(NC(=O)C2CCCN2S(=O)(=O)c2ccc3c(c2)n(C)c(=O)c(=O)n3C)c1 (stereo not given),-1.3%,-8.5,-22.8,8.8%,u,4.9%
N#Cc1c(N2CCCC2)nsc1-c1ccccc1,79.0%,52.1*,102.2*,-2.2%,68.8%,56.2%
O=[N+]([O-])c1ccc(CNCc2cc(Cl)ccc2O)cc1,66.6%,x,x,2.1%,u,11.7µM*
CCN(CC)S(=O)(=O)c1cccc(C(=O)N/N=C/c2cccc(O)c2O)c1,44.0%,53.4*,77.0*,u,u,u
CN(C)c1ccc(C(=O)NNC(=O)c2ccc(Cl)cc2)cc1,33.0%,11.5,11.8,0.8%,52.8%,24.3%
Cc1cc(=O)n2nc(N3CCCC(C(=O)NCCCN4C(C)CCCC4C)C3)sc2n1 (stereo not given),-14.5%,x,x,x,x,x
COc1ccc(OCCCCn2c(CO)nc3ccccc32)cc1,0.4%,2.8,17.1,-1.8%,u,-3.2%
COc1ccc(-n2c(-c3ccc(Br)cc3)c[n+]3c2CCC3)cc1,-9.7%,1.6,4.5,-7.9%,u,6.57µM*
Cc1cc(=O)n2[nH]c(-c3ccccc3Cl)cc2n1,-0.6%,-3.1,48.5,-0.1%,7.38µM*,-5.8%
CCC(CC)C(=O)N(CCc1ccc(OC)cc1)Cc1nc2ccccc2c(=O)[nH]1,46.1%,-9.4,-18.7,-13.5%,11.7µM*,x
Cc1csc(NC(=O)CSc2nnc(-c3cc(C)on3)o2)n1,87.0%,15.1*,39.9,6.9%,17.9%,30.6%
SMILES,AMA1 RON2 block,Cycloheximide cs,Shiga toxin inh,SARS PLP yeast,Pf growth 96h,Pf growth 48h
Cc1nc2ccc(NS(=O)(=O)c3ccc(Br)cc3)cc2s1,-13.7%,x,x,-1.5%,u,-7.3%
CSc1ccccc1NC(=O)CN(C)C(=O)C1CCN(C(=O)Nc2ccccc2)CC1,-4.7%,x,x,-2.4%,2.9%,u
COCC(=O)N1CCCC(C(=O)c2ccc(-c3ccccc3)c(F)c2)C1 (stereo not given),-9.2%,28.3*,19.9,-5.3%,u,0.1%
O=C1CN(C(=O)COC(=O)c2ccccc2NC(=O)c2ccco2)c2ccccc2N1,-3.3%,-0.8,-7.3,u,13.1µM*,-10.4%
COc1ccc2[nH]c3nc(SC(C)C)nnc3c2c1,-15.9%,67.5*,105.4*,2.5%,5.22µM*,405.0%
Cc1[nH]c(=O)[nH]c(=O)c1CSCC(=O)OCC(=O)Nc1ccccn1,8.8%,-1.8,-7.3,-2.1%,0.0%,24.5%
COCCNC(=O)C(c1ccc(C)o1)N(C(=O)C(=O)NC1CCCCC1)c1ccc(F)cc1 (stereo not given),-8.7%,-2.3,-16.8,-1.2%,-13.8%,-18.4%
Cc1ccc(C)c(N2CCN(C(=O)c3ccc(CSc4nc5ccncc5[nH]4)cc3)CC2)c1,-25.6%,0.5,-8.5,-13.4%,-29.7%,u
CCN1C(=O)[C@H]2[C@@H](c3ccc(-c4ccccc4)cc3)N3CCC[C@@]3(C(=O)OC)[C@H]2C1=O,6.0%,x,x,-16.7%,13.1µM*,4.65µM*
O=C(CCCn1c(=O)[nH]c2ccccc2c1=O)NC1CCCCCC1,-4.0%,12.8,13.2,2.4%,-28.6%,u
Nc1cc(=O)nc(SCC(=O)Nc2ccccc2)n1-c1ccccc1,-10.2%,-4.4,-13.3,0.5%,1.85µM*,1.4%
COc1cccc2cc(C(N)=O)oc12,0.0%,12.8,-20.0,-0.7%,18.3%[5.75 µM],11.6%
Cc1ccc2c(c1)C(=O)CCN2,-1.6%,-1.9,3.1,10.5%,1.5%,x
OC1C2CN3CCN(C2)CC1(Cc1ccccc1)C3 (stereo not given),-4.6%,-2.8,-7.8,7.7%,u,22.7%
COc1ccc(-c2nc(-c3ccncc3)no2)cc1,-2.1%,53.1*,88.4*,0.1%,101.2%,58.3%
COc1ccc(CN2CCC(CO)(CCOc3ccccc3)CC2)c(OC)c1C,15.3%,-2.6,-12.4,0.8%,-6.2%,3.7µM*
CCC(=O)NC(=S)Nc1ccc(NC(=O)c2ccco2)cc1,-13.5%,29.2*,58.8*,-1.5%,u,u
CC(=O)Nc1ccc(S(=O)(=O)N2CCN=C2c2ccccc2)cc1,-3.4%,0.1,-16.8,2.2%,14.7µM*,-19.0%
COc1cccc(N2CCN(Cc3nc4scc(-c5ccccc5)c4c(=O)[nH]3)CC2)c1,24.7%[2.32 µM],-5.5,-14.6,9.3%,u,-9.5%
COCC1CCN(C(=O)c2cc(COc3ccccc3SC)on2)C1 (stereo not given),2.9%,-3.7,-8.6,1.7%,u,-0.6%
Cc1ccccc1OCC(=O)Nc1sc(C(=O)Nc2cccc(C)c2C)c(C)c1C#N,2.0%,4.5,-2.1,12.0%,-13.2%,4.2%
COc1ccccc1C(=O)Nc1nc2ccccc2s1,14.6%,-13.2,x,x,u,u
CC1=C(C(=O)Nc2ccccc2C)C(c2ccc[nH]2)n2ncnc2N1 (stereo not given),x,5.0,13.9,x,x,x
COc1ccc(CC(=O)NNC(=O)COc2ccc(Br)cc2C)cc1OC,34.9%,-3.3,13.5,-2.1%,-25.0%,0.6%
COc1ccc(CCNC(=O)C(C)c2ccc([N+](=O)[O-])cc2)cc1 (stereo not given),29.6%,-2.3,-9.5,-0.3%,8.28µM*,-10.3%
